{
  "source": "PubChem BioAssay (EPA / NIEHS)",
  "note": "Calls of active or inactive are those of the source. Rule for the calls: active = hit-call score of the fitted dose curve at least 0.9, where 1 is the maximum; inactive = score below 0.9.",
  "data": [
    {"assay": "APR_HepG2_p53Act_1hr: Apredica 1-hour HepG2 Assay for p53 Activation (AID 2282671)", "details": "high-content imaging, actives raise or lower the signal", "procedure": "APR_HepG2_1hr is a cell-based, multiplexed-readout assay that uses HepG2, a human liver cell line, with measurements taken at 1 hour after chemical dosing in a 384-well plate.APR_HepG2_p53Act_1hr is one of 10 assay component(s) measured or calculated from the APR_HepG2_1hr assay. It is designed to make measurements of dna content, a form of viability reporter, as detected with fluorescence intensity signals by HCS Fluorescent Imaging technology.Data from the assay component APR_HepG2_p53Act_1hr was analyzed into 1 assay endpoint. This assay endpoint, APR_HepG2_p53Act_1hr, was analyzed with bidirectional fitting relative to DMSO as the negative control and baseline of activity. Using a type of viability reporter, measures of protein for gain or loss-of-signal activity can be used to understand the signaling at the pathway-level as they relate to the gene TP53. Furthermore, this assay endpoint can be referred to as a primary readout, because this assay has produced multiple assay endpoints where this one serves a signaling function. To generalize the intended target to other relatable targets, this assay endpoint is annotated to the dna binding intended target family, where the subfamily is tumor suppressor.\nCells were treated with dimethyl sulfoxide (DMSO) as a solvent control at a final concentration of 0.5% v/v or with compounds in DMSO with a resulting final DMSO concentration of 0.5% v/v. Compound treatment was done at concentrations of 0.39, 0.78, 1.56, 3.12, 6.24, 12.5, 25, 50, 100, and 200 uM in duplicate on each plate. Cells were treated with compounds for 1, 24, or 72 hr. Carbonyl […] m-chloro-phenylhydrazone (CCCP) and taxol were used as positive controls for mitochondrial function and cytoskeletal stability, respectively; DMSO served as the negative control for this experiment. Cells were fixed by the direct addition of 50 uL formaldehyde in Hank's Balanced Salt Solution (HBSS) to a final concentration of 3.7%. After incubation in the fixation medium for 30 min at room temperature (293-298 K), cells were rinsed twice with HBSS and treated with cell permeabilization buffer (16 uL of 0.5% Triton X-100) for 10 min at room temperature (293-298 K) before labeling. For mitochondrial membrane potential and mitochondrial measurements, pre-fixed cells were incubated with 50 uL of MitoTracker Red CMXRos (Invitrogen) at a concentration of 250 nM for 30 min before fixation. In the remaining cases, post-fixed cells were labeled by incubation with a multiplexed mixture of primary antibodies in HBSS for 60 min at room temperature (293-298 K) to detect immunoreactivity of c-Jun (1:500), phospho-histone H3 (1:100), phospho-histone H2A.x (1:200), p53 (1:400), alpha-tubulin (1:200) and Hoechst 33342 (2 ug/mL). Cells were labeled for multiplexed imaging on two separate plates: a) Hoechst 33342, MitoTracker Red, phospho-histone H3, and alpha-tubulin, and b) Hoechst 33342, phospho-histone H2A.x, and c-Jun. A final rinse with HBSS (50 uL) was performed before analysis. The primary and secondary antibodies for the proteins were phospho-histone H3 (rabbit anti-phospho-histone H3 and FITC-donkey anti-rabbit IgG), phospho-histone H2A.x (mouse anti-phospho-histone H2A.x and FITC-donkey anti-mouse IgG), c-Jun (rabbit anti-phospho-c-Jun and Cy3-donkey anti-rabbit IgG), p53 (sheep anti-p53 and Cy5-donkey anti-sheep IgG), alpha-tubulin (mouse anti-alpha-tubulin and Cy5-donkey anti-mouse IgG). These antibodies are available as the CellCiphr HepG2 assay kit (Millipore).Digital images of each well were captured using a Cellomics ArrayScan VTI (Thermo Scientific Cellomics) (0.8 NA objective, 0.63x optical coupler, and XF-93 filter set) at 20x magnification. The images were acquired using the autofocus feature of the ArrayScan instrument, which entails the following steps. First, the camera focuses on channel 1 (Hoechst 33342), where nuclei are identified. Second, a Z offset of 1 um is used for capturing mitochondria (MitoTracker Red). […]", "values": [
      {"smiles": "CCOC(=O)COc1cc(-n2ncc(C(F)(F)F)c(C)c2=O)c(F)cc1Cl", "outcome": "inactive"},
      {"smiles": "C#CCOC(=O)[C@@H](C)Oc1ccc(Oc2ncc(Cl)cc2F)cc1", "outcome": "inactive"},
      {"smiles": "COC(=O)c1ccc(I)cc1S(=O)(=O)NC(=O)Nc1nc(C)nc(OC)n1", "outcome": "inactive"},
      {"smiles": "C=CCOC(Cn1ccnc1)c1ccc(Cl)cc1Cl", "note": "(stereo not given)", "outcome": "inactive"},
      {"smiles": "CC1(C)C(C=C(Cl)Cl)C1C(=O)OCc1cccc(Oc2ccccc2)c1", "note": "(stereo not given)", "outcome": "inactive"},
      {"smiles": "Cc1nn(C)c(Oc2ccccc2)c1C=NOCc1ccc(C(=O)OC(C)(C)C)cc1", "outcome": "inactive"},
      {"smiles": "CCN(Cc1c(F)cccc1Cl)c1c([N+](=O)[O-])cc(C(F)(F)F)cc1[N+](=O)[O-]", "outcome": "inactive"},
      {"smiles": "COCCO", "outcome": "inactive"},
      {"smiles": "CCCOC(=O)c1ccc(C(=O)OCCC)nc1", "outcome": "inactive"},
      {"smiles": "CCCCC(CC)COC(=O)c1ccccc1C(=O)O", "note": "(stereo not given)", "outcome": "inactive"},
      {"smiles": "CCNc1nc(N)nc(Cl)n1", "outcome": "inactive"},
      {"smiles": "COc1nc(C)nc(NC(=O)NS(=O)(=O)c2ccccc2OCCCl)n1", "outcome": "inactive"},
      {"smiles": "CCCN(CCC)c1c([N+](=O)[O-])cc(C(F)(F)F)c(N)c1[N+](=O)[O-]", "outcome": "inactive"},
      {"smiles": "CCC(C)OC(=O)N1CCCCC1CCO", "note": "(stereo not given)", "outcome": "inactive"},
      {"smiles": "CCOC(=O)NCCOc1ccc(Oc2ccccc2)cc1", "outcome": "inactive"},
      {"smiles": "COC(=O)c1ccc(CNS(C)(=O)=O)cc1S(=O)(=O)NC(=O)Nc1nc(OC)cc(OC)n1", "outcome": "inactive"},
      {"smiles": "CCCCC(CC)CN1C(=O)C2C3C=CC(C3)C2C1=O", "note": "(stereo not given)", "outcome": "inactive"},
      {"smiles": "CCCN(CCC)C(=O)SCC", "outcome": "inactive"},
      {"smiles": "COC(=O)c1c(Cl)nn(C)c1S(=O)(=O)NC(=O)Nc1nc(OC)cc(OC)n1", "outcome": "inactive"},
      {"smiles": "Oc1ccc(C(c2ccc(O)cc2)C(Cl)(Cl)Cl)cc1", "outcome": "inactive"},
      {"smiles": "CC(C)(C)[C@@H](O)[C@@H](Cc1ccc(Cl)cc1)n1cncn1", "outcome": "inactive"},
      {"smiles": "COC(=O)c1ccccc1C(=O)O", "outcome": "inactive"},
      {"smiles": "OB(O)O", "outcome": "inactive"},
      {"smiles": "c1ccc(Nc2ccccc2)cc1", "outcome": "inactive"},
      {"smiles": "CCCCOC(=O)C(C)Oc1ccc(Oc2ccc(C(F)(F)F)cn2)cc1", "note": "(stereo not given)", "outcome": "inactive"},
      {"smiles": "O=C(O)C1(C(=O)Nc2ccc(Cl)cc2Cl)CC1", "outcome": "inactive"},
      {"smiles": "CCCCOC(=O)[C@@H](C)Oc1ccc(Oc2ccc(C(F)(F)F)cn2)cc1", "outcome": "inactive"},
      {"smiles": "CCSC(=O)N(CC(C)C)CC(C)C", "outcome": "inactive"},
      {"smiles": "COC(=O)CSc1cc(N=c2sc(=O)n3n2CCCC3)c(F)cc1Cl", "outcome": "inactive"},
      {"smiles": "CCCOC(=O)NCCCN(C)C", "outcome": "inactive"},
      {"smiles": "CCCCCCC(C)OC(=O)COc1nc(F)c(Cl)c(N)c1Cl", "note": "(stereo not given)", "outcome": "inactive"},
      {"smiles": "COC(=O)c1ccccc1S(=O)(=O)NC(=O)Nc1nc(OC(F)F)cc(OC(F)F)n1", "outcome": "inactive"},
      {"smiles": "CCOC(=O)[C@H](C)Oc1ccc(Oc2nc3ccc(Cl)cc3o2)cc1", "outcome": "inactive"},
      {"smiles": "CSC(=O)c1cccc2nnsc12", "outcome": "inactive"},
      {"smiles": "CCC(O)=C1C(=O)CC(C(=O)O)CC1=O", "note": "(stereo not given)", "outcome": "inactive"},
      {"smiles": "COC(=O)c1cccc(C)c1S(=O)(=O)NC(=O)Nc1nc(OCC(F)(F)F)nc(N(C)C)n1", "outcome": "inactive"},
      {"smiles": "CCOC(=O)C(C)Oc1ccc(Oc2nc3ccc(Cl)cc3o2)cc1", "note": "(stereo not given)", "outcome": "inactive"},
      {"smiles": "CC(C)(c1ccc(O)cc1)c1ccc(O)cc1", "outcome": "inactive"},
      {"smiles": "CN(C)C(=O)Nc1ccc(Cl)c(Cl)c1", "outcome": "inactive"},
      {"smiles": "O=C(Nc1ccc([N+](=O)[O-])cc1Cl)c1cc(Cl)ccc1O", "outcome": "inactive"}
    ]}
  ]
}
